Source: PubChem BioAssay
Calls of active or inactive are those of the source.

How the values were obtained:
[1] = binders of probe aFSTL3 on microarray, primary screen, stem cell growth factor project, biochemical, small-molecule microarray, fluorescence 635/667 (AID 1064); details: higher = more signal;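 note: measures binding of the biotinylated anti-FSTL3 antibody to printed compounds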
[2] = binders from COS7 lysate, DM2A8 probe, primary screen, torsin A project, cell lysate, small-molecule microarray, fluorescence 635/667 (AID 1065); details: higher = more signal, COS7 lysate expressing mutant human TOR1A
[3] = binders of probe aFGF2 on microarray, primary screen, stem cell growth factor project, biochemical, small-molecule microarray, fluorescence 635/667 (AID 1067); details: higher = more signal;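 note: measures binding of biotinylated aFGF2 protein to printed compounds on slides; z-score merges feature fluorescence and signal-to-noise across triplicate slides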
[4] = binders of probe aFGF10 on microarray, primary screen, stem cell growth factor project, biochemical, small-molecule microarray, fluorescence 635/667 (AID 1071); details: higher = more signal;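 note: score merges 667 nm spot intensity and signal to noise from triplicate slides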
[5] = biological target: Neurogenic locus notch homolog protein 2 (Homo sapiens) (UniProt Q04721); test: Notch2 binders on small-molecule microarrays, primary screen, biochemical, small-molecule microarray, 635 nm fluorescence, stem cell growth factors (AID 1073); details: Notch2 binding, higher = more signal
[6] = biological target: Pro-neuregulin-1, membrane-bound isoform (Homo sapiens) (UniProt Q02297); test: NRG1 binders on small-molecule microarrays, primary screen, psychiatric disease protein project, biochemical, small-molecule microarray, fluorescence 635/667 (AID 1075); details: NRG1 binding, 635 nm fluorescence, higher = more signal;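 note: score combines 667 nm spot fluorescence with signal to noise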
Sequence of Pro-neuregulin-1, membrane-bound isoform (Homo sapiens) (Q02297 whole entry, looked up, the tested form may be a part, canonical isoform): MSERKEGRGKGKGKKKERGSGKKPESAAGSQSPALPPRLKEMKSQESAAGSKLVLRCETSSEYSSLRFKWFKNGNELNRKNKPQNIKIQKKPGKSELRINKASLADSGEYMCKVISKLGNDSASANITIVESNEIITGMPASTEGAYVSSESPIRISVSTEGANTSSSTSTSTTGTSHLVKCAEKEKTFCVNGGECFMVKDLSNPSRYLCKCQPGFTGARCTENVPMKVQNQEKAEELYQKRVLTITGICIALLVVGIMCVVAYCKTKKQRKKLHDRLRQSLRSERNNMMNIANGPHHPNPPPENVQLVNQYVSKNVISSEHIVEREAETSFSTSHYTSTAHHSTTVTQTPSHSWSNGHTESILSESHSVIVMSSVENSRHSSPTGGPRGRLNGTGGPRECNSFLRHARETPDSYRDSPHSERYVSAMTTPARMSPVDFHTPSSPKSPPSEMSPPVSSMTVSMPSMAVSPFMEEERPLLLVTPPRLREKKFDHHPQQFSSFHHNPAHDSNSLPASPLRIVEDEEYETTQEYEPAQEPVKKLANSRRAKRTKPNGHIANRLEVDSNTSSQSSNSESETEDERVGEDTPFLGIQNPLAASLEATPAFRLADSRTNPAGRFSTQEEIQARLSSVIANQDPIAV

[7] = tested on: Neuregulin-1 EGF-like domain; test: binders of neuregulin-1 EGF-like domain, primary screen, biochemical, small-molecule microarray, 635 nm fluorescence (AID 1081); details: small-molecule microarray binding, higher = more signal;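 note: binding of the protein to compounds printed on small-molecule microarray slides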
[8] = FRG1 promoter luciferase signal modulators, primary screen, FRG1 inhibition for FSHD, cell-based, C2C12 myotubes, firefly/Renilla luciferase, luminescence (AID 1084); details: higher = more signal, called active from +8 up or from −8 down
[9] = binders of probe aFST on microarray, primary screen, stem cell growth factor project, biochemical, small-molecule microarray, fluorescence 635/667 (AID 1086); details: higher = more signal;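 note: score merges 667 nm fluorescence with signal-to-noise of each printed compound spot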
[10] = binders of probe aHhip on microarray, primary screen, stem cell growth factor project, biochemical, small-molecule microarray, fluorescence 635/667 (AID 1087); details: higher = more signal;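 note: score merges spot fluorescence at 667nm with spot signal to noise ratio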
[11] = tested on: PRMT1 (protein arginine N-methyltransferase 1); test: PRMT1 binders on small-molecule microarrays, primary screen, biochemical, small-molecule microarray, 635 nm fluorescence (AID 1088); details: small-molecule microarray binding, higher = more signal;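 note: binding of Prmt1 protein to compounds spotted on small-molecule microarray slides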
[12] = yeast growth modulation, basal conditions, primary screen, YJM789 clinical isolate, OD600, 24 h (AID 1089);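 note: growth of clinical yeast isolate S. cerevisiae YJM 789 seeded 1000 cells per well; test concentration not given here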; details: S. cerevisiae YJM789 growth, higher = more signal, called active from +8 up or from −8 down
[13] = fission yeast growth modulation, primary screen, strain 972, OD600, 24 h, no modulator (AID 1090);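 note: basal condition with compound alone and no growth modifier present; test concentration not given here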; details: S. pombe 972 growth, higher = more signal, called active from +8 up or from −8 down
[14] = S. cerevisiae growth modulation with rapamycin, primary screen, strain BY4716, OD600, 96 h (AID 1091); details: higher = more signal, called active from +8 up or from −8 down; note: test concentration not given here
[15] = biological target: Torsin-1A-interacting protein 2 (Homo sapiens) (UniProt Q8NFQ8); test: LULL1 binders on small-molecule microarray, primary screen, cell lysate, human LULL1 lysate, 635/667 nm fluorescence (AID 1092); details: hLULL1 lysate binding, 635 nm fluorescence, higher = more signal;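 note: probe is lysate of COS7 cells overexpressing human LULL1; score merges per-feature 667 nm fluorescence with signal-to-noise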
Sequence of Torsin-1A-interacting protein 2 (Homo sapiens) (Q8NFQ8 whole entry, looked up): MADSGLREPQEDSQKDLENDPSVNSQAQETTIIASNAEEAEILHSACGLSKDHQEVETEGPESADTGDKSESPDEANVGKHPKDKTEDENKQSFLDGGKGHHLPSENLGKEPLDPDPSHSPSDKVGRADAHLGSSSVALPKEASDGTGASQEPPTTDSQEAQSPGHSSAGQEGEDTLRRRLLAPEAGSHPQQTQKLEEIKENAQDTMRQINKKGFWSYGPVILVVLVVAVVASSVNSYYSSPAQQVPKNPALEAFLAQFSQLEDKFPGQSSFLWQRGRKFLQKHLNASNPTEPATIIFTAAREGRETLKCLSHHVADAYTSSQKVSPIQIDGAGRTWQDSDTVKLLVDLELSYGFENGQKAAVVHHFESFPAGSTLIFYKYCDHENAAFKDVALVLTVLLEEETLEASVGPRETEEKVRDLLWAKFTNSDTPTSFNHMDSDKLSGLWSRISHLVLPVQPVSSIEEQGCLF

[16] = E. coli growth modulation, two-sided OD650, primary screen, E. coli filamentation project, strain DRC41, 24 h (AID 1093); details: OD650, 24 h, higher = more signal, called active from +8 up or from −8 down;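 note: MC1000 strain lacking acrAB efflux and sulA so SOS filamentation is blocked; test concentration not given here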
[17] = small-molecule microarray binders of probe aLefty2, primary screen, biochemical, biotinylated probe, 635/667 nm fluorescence (AID 1094); details: higher = more signal;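 note: score merges spot fluorescence near 667 nm with spot signal-to-noise ratio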
[18] = tested on: Noggin (protein binding on small-molecule microarray); test: Noggin binders on small-molecule microarray, primary screen, biochemical, 635/667 nm fluorescence (AID 1095); details: 635 nm fluorescence, higher = more signal;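 note: score merges 667 nm feature fluorescence with signal to noise over triplicate slides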
[19] = biological target: Neurogenic locus notch homolog protein 3 (Homo sapiens) (UniProt Q9UM47); test: NOTCH3 binders on small-molecule microarray, primary screen, biochemical, 635/667 nm fluorescence (AID 1096); details: NOTCH3 binding, 635 nm fluorescence, higher = more signal
Sequence of Neurogenic locus notch homolog protein 3 (Homo sapiens) (Q9UM47 whole entry, looked up): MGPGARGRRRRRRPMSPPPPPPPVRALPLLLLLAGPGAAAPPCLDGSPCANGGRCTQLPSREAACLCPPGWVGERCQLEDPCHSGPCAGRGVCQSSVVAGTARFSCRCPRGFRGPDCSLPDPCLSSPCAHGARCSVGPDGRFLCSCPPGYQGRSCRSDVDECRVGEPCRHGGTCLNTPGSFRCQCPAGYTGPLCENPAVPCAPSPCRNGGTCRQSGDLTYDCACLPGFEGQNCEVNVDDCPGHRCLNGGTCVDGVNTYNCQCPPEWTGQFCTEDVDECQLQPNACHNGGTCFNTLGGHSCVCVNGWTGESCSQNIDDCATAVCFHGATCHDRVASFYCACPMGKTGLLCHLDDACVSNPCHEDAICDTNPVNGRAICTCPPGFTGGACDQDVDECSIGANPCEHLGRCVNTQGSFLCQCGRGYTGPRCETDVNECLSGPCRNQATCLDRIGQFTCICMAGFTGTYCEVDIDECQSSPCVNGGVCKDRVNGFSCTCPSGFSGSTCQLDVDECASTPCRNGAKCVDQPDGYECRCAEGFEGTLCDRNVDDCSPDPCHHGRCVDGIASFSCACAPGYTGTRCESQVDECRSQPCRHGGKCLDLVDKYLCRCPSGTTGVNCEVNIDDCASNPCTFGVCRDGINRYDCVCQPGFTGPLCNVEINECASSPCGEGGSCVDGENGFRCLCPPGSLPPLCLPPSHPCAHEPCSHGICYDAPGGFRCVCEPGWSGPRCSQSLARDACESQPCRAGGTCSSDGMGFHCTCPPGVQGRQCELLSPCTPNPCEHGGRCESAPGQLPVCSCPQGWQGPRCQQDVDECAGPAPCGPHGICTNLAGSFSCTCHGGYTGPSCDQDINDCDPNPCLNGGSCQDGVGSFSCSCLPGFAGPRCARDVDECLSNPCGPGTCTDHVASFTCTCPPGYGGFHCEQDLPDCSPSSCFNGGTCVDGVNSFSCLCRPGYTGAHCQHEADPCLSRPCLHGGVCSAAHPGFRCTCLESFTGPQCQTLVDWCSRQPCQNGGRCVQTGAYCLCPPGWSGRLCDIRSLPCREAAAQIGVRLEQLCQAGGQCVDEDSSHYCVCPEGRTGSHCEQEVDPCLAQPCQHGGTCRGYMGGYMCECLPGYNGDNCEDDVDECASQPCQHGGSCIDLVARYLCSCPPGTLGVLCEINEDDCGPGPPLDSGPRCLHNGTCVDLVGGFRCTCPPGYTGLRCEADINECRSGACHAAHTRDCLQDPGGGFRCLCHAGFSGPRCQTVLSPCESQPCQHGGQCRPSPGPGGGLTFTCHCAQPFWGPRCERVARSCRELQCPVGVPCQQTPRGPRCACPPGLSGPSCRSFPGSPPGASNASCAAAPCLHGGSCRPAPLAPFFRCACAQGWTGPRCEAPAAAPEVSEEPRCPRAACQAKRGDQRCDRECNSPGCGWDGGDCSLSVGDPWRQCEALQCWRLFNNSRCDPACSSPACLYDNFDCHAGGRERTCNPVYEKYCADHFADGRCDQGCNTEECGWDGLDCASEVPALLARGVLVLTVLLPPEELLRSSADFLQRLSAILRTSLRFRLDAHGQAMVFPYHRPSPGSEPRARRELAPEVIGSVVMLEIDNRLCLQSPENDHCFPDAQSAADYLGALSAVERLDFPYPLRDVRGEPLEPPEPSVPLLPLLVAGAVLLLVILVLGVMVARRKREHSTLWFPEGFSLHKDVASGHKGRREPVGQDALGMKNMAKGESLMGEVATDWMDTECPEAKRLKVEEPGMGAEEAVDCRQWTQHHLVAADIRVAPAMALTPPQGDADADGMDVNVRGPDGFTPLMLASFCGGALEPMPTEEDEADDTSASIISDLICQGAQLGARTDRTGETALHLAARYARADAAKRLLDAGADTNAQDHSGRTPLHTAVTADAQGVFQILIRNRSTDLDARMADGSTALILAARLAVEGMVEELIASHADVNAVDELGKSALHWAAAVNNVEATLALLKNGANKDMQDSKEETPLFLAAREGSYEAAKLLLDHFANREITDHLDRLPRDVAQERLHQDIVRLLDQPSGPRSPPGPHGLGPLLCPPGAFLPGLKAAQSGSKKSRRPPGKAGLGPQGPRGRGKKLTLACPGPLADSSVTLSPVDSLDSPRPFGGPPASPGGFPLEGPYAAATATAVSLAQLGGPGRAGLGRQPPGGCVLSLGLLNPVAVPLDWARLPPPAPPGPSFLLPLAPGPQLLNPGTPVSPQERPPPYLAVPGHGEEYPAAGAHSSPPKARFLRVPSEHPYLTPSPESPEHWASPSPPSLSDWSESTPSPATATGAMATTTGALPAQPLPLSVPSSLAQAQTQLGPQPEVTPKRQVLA

[20] = small-molecule microarray binders of probe aEGFR, primary screen, biochemical, biotinylated probe, 635/667 nm fluorescence (AID 1097); details: higher = more signal;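 note: probe is a biotinylated anti-EGFR antibody binding compounds printed on slides; score combines fluorescence near 667 nm and signal to noise of each spot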

C=C(CCCC)C(=O)CC[C@H](OC(=O)c1ccccc1-c1ccccc1C(=O)O)c1ccccc1OCCO
composite z-score [1]: -0.0134
composite z-score [2]: 0.814
composite z-score [3]: -0.149
composite z-score [4]: 0.76
composite z-score [5]: -0.331
composite z-score [6]: 1.06
composite z-score [7]: 1.07
z-score [8]: -1.42 (inactive)
composite z-score [9]: -0.214
composite z-score [10]: -0.249
composite z-score [11]: 0.774
z-score [12]: 0.604 (inactive)
z-score [13]: -0.659 (inactive)
z-score [14]: -0.918 (inactive)
composite z-score [15]: 0.189
z-score [16]: 1.07 (inactive)
composite z-score [17]: -0.183
composite z-score [18]: 0.512
composite z-score [19]: -0.025
composite z-score [20]: -0.162

CC(C)c1ccc(NN2C(C(O)Cc3ccccc3)C=CC3C(=O)N(c4ccccc4)C(=O)C32)cc1 (stereo not given)
composite z-score [1]: 0.0399
composite z-score [2]: -0.0235
composite z-score [3]: 0.0116
composite z-score [4]: 0.408
composite z-score [5]: 1.5
composite z-score [6]: 1.76
composite z-score [7]: 0.593
z-score [8]: 0.0899 (inactive)
composite z-score [9]: 1.36
composite z-score [10]: -0.0645
composite z-score [11]: 1.48
z-score [12]: -0.619 (inactive)
z-score [13]: -0.699 (inactive)
z-score [14]: 0.844 (inactive)
composite z-score [15]: 3.51
z-score [16]: -1.36 (inactive)
composite z-score [17]: 0.388
composite z-score [18]: 0.294
composite z-score [19]: 1.07
composite z-score [20]: 0.205

O=C(NCC(O)CO)[C@@]1(CCS(=O)(=O)c2ccccc2)COC(c2ccc(OCCCO)cc2)=N1 (stereo not given in full)
composite z-score [1]: 1.05
composite z-score [2]: 1.85
composite z-score [3]: 0.0729
composite z-score [4]: 0.25
composite z-score [5]: 1.45
composite z-score [6]: 2.12
composite z-score [7]: 1.41
z-score [8]: -1.16 (inactive)
composite z-score [9]: 1.1
composite z-score [10]: -0.214
composite z-score [11]: 0.797
z-score [12]: 0.257 (inactive)
z-score [13]: -0.197 (inactive)
z-score [14]: 0.648 (inactive)
composite z-score [15]: 3.86
z-score [16]: 0.671 (inactive)
composite z-score [17]: 0.362
composite z-score [18]: 0.481
composite z-score [19]: 0.79
composite z-score [20]: 0.473

O=C(N1CCOCC1)[C@@]1(CCS(=O)(=O)c2ccccc2)N=C(c2ccc(OCCCO)cc2)O[C@H]1c1ccccc1
composite z-score [1]: 0.448
composite z-score [2]: 1.06
composite z-score [3]: 0.0671
composite z-score [4]: 0.515
composite z-score [5]: 1.45
composite z-score [6]: 2.31
composite z-score [7]: 1.37
z-score [8]: 0.419 (inactive)
composite z-score [9]: 1.37
composite z-score [10]: -0.191
composite z-score [11]: 1.44
z-score [12]: 0.487 (inactive)
z-score [13]: 0.395 (inactive)
z-score [14]: -0.0156 (inactive)
composite z-score [15]: 3.56
z-score [16]: 0.746 (inactive)
composite z-score [17]: 0.352
composite z-score [18]: 0.136
composite z-score [19]: 1.15
composite z-score [20]: 0.156

CCCCNC(=O)c1ccc(C#C[Si](C(C)C)(C(C)C)C(C)C)c(OC(C)=O)c1
composite z-score [1]: -0.294
composite z-score [2]: -0.189
composite z-score [3]: -0.108
composite z-score [4]: 0.493
composite z-score [5]: 1.57
composite z-score [6]: 0.812
composite z-score [7]: 1.09
z-score [8]: -0.198 (inactive)
composite z-score [9]: 0.207
composite z-score [10]: 0.0722
composite z-score [11]: 0.613
z-score [12]: -0.272 (inactive)
z-score [13]: -1.61 (inactive)
z-score [14]: 0.645 (inactive)
composite z-score [15]: 0.765
z-score [16]: -0.423 (inactive)
composite z-score [17]: -0.0916
composite z-score [18]: 0.926
composite z-score [19]: 1.05
composite z-score [20]: -0.0208

CC(C)C[C@@H]1NC(=O)[C@@H]2C[C@H](C(=O)NCCCCCC[N+](C)(C)C)[C@H](c3cccc(OCCO)c3)N2C1=O
composite z-score [1]: 0.222
composite z-score [2]: 0.0263
composite z-score [3]: -0.145
composite z-score [4]: -0.289
composite z-score [5]: 0.114
composite z-score [6]: 1.06
composite z-score [7]: 1.18
z-score [8]: 2.84 (inactive)
composite z-score [9]: -0.304
composite z-score [10]: -0.126
composite z-score [11]: 1.58
z-score [12]: -0.632 (inactive)
z-score [13]: 0.806 (inactive)
z-score [14]: 0.24 (inactive)
composite z-score [15]: 3.23
z-score [16]: -0.209 (inactive)
composite z-score [17]: -0.135
composite z-score [18]: -0.143
composite z-score [19]: 0.766
composite z-score [20]: -0.0572

COc1cc(C(O)C2C=CC3C(=O)N(Cc4ccccc4)C(=O)C3N2n2cnnc2)cc(OC)c1OC (stereo not given)
composite z-score [1]: -0.246
composite z-score [2]: 0.606
composite z-score [3]: 0.133
composite z-score [4]: 0.537
composite z-score [5]: 1.49
composite z-score [6]: 0.332
composite z-score [7]: 1.14
z-score [8]: -1.7 (inactive)
composite z-score [9]: 0.39
composite z-score [10]: -0.0867
composite z-score [11]: 0.932
z-score [12]: -1.3 (inactive)
z-score [13]: -0.519 (inactive)
z-score [14]: -1.22 (inactive)
composite z-score [15]: 1.36
z-score [16]: 0.582 (inactive)
composite z-score [17]: 0.327
composite z-score [18]: -0.127
composite z-score [19]: 0.626
composite z-score [20]: 0.298

NCCCCCNC(=O)[C@H]1C[C@H]2C(=O)N[C@@H](Cc3ccccc3)C(=O)N2[C@H]1c1ccc(O)cc1
composite z-score [1]: 2.14
composite z-score [2]: -0.045
composite z-score [3]: 0.175
composite z-score [4]: 0.199
composite z-score [5]: 0.685
composite z-score [6]: 1.73
composite z-score [7]: 0.573
z-score [8]: 0.902 (inactive)
composite z-score [9]: 1.46
composite z-score [10]: 0.883
composite z-score [11]: 0.584
z-score [12]: 0.5 (inactive)
z-score [13]: -0.335 (inactive)
z-score [14]: -0.578 (inactive)
composite z-score [15]: 1.92
z-score [16]: 0.0565 (inactive)
composite z-score [17]: 0.887
composite z-score [18]: 0.521
composite z-score [19]: 0.423
composite z-score [20]: 0.151

O=C1OCCC/C=C\[C@H]2OC34C=CCN(c5ccc6ccccc6c5)C(=O)[C@H]3N(CCCO)C(=O)[C@@H]4C12 (stereo not given in full)
composite z-score [1]: -0.0204
composite z-score [2]: 0.994
composite z-score [3]: -0.101
composite z-score [4]: -0.316
composite z-score [5]: -0.631
composite z-score [6]: 0.437
composite z-score [7]: 0.626
z-score [8]: 1.2 (inactive)
composite z-score [9]: -0.72
composite z-score [10]: -0.12
composite z-score [11]: 0.463
z-score [12]: -1.59 (inactive)
z-score [13]: -0.647 (inactive)
z-score [14]: -0.597 (inactive)
composite z-score [15]: 0.969
z-score [16]: -0.377 (inactive)
composite z-score [17]: -0.091
composite z-score [18]: -0.534
composite z-score [19]: 0.0065
composite z-score [20]: -0.195

CC1(C)C(=O)C(c2ccccc2)=C2CN3C(=O)N(CCc4ccccc4)C(=O)C3(Cc3ccc(C(F)(F)F)cc3)C=C21 (stereo not given)
composite z-score [1]: 0.138
composite z-score [2]: -0.2
composite z-score [3]: 0.0814
composite z-score [4]: 0.432
composite z-score [5]: 1.66
composite z-score [6]: 0.613
composite z-score [7]: 0.831
z-score [8]: -0.495 (inactive)
composite z-score [9]: 1.67
composite z-score [10]: -0.0024
composite z-score [11]: -0.362
z-score [12]: 1.32 (inactive)
z-score [13]: 2.01 (inactive)
z-score [14]: 3.28 (inactive)
composite z-score [15]: 2.65
z-score [16]: -1.21 (inactive)
composite z-score [17]: 0.208
composite z-score [18]: -0.0717
composite z-score [19]: 1.13
composite z-score [20]: 0.284
